Among all 2,100 compounds or so, about 770 (37%) were called active.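 How the source made its calls: active means by-eye trace score of 1 for enhancers or -1 for inhibitors, so actives lie on both sides (some results past the limit were not filed as active); inactive means score 0, or 3 fluorescent, or 4 baseline rise.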 The list shows a part of the results.

For this experiment, the target named is G protein-activated inward rectifier potassium channel 2 (Homo sapiens) + G protein-activated inward rectifier potassium channel 1 (Homo sapiens) (UniProt P48051+P48549). As to the kind of experiment: GIRK1/2 thallium flux modulators, retest, confirmation, cell-based, HEK293 rmGlu8/hGIRK1/2, FluoZin-2 (AID 623911). The conditions noted are these: HEK293 rmGlu8/hGIRK1/2, thallium flux FluoZin-2; actives lie on both sides; glutamate co-added at its EC20 level.
G protein-activated inward rectifier potassium channel 2 (Homo sapiens) + G protein-activated inward rectifier potassium channel 1 (Homo sapiens), sequence (P48051 whole entry, looked up): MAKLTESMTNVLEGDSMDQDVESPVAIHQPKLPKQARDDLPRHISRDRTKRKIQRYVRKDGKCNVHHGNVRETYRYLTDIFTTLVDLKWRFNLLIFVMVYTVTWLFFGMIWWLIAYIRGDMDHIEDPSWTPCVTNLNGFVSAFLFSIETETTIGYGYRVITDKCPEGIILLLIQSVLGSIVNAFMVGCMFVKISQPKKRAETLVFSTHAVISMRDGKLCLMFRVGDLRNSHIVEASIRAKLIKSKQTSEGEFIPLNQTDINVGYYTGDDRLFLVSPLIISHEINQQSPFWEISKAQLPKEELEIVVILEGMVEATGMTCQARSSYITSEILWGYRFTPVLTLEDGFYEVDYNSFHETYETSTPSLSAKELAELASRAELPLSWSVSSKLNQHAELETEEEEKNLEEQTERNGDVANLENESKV
G protein-activated inward rectifier potassium channel 2 (Homo sapiens) + G protein-activated inward rectifier potassium channel 1 (Homo sapiens), sequence (P48549 whole entry, looked up): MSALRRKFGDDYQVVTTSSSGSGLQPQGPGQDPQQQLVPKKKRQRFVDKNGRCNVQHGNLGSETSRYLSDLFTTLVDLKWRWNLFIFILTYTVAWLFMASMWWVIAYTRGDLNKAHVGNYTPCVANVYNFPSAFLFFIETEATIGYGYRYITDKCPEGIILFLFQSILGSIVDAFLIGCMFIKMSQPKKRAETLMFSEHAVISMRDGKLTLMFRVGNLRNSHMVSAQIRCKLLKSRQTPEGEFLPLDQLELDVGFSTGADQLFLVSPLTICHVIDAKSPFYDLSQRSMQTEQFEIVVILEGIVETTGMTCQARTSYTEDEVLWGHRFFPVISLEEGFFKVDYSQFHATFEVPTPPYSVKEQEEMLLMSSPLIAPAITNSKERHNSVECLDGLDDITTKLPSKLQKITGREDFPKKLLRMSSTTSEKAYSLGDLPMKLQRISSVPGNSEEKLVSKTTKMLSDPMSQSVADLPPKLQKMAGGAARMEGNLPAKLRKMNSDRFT
On to `O=C(NN=c1c(=O)c2ccccc2c1=O)c1ccccc1`, for which the manual score was 1 (active).
The value for `COC(=O)c1sc(NC(=S)NC(=O)c2ccccc2Cl)nc1C` was 1 (active).
The value for `Cc1ccc(C(=O)NNC(=S)Nc2cccc3ccccc23)s1` was 0 (inactive).
The value for `N#CC(c1cccc(Cl)c1)c1ccc2c(C(F)(F)F)cc(C(F)(F)F)nc2n1` (stereo unspecified) was 0 (inactive).
As for `Cc1ccc(-c2nnc(SCC(=O)Nc3ccc4c(c3)OCCO4)n2N)cc1`, the manual score is 0 (inactive).
The value for `CCC1(C)OCC(Cn2c3ccccc3c3ccccc32)O1` (stereo unspecified) was 0 (inactive).
The value for `FC(F)(F)c1cccc(NC(=S)NC2CCCC2)c1` was 1 (active).
In the case of `O/N=C/c1cc(Cl)ccc1OCc1cccc2ccccc12`, the manual score is 0 (inactive).
The value for `Fc1ccc(NC(=S)N/N=C/c2cccc(Br)c2)c(F)c1` was 0 (inactive); that for `CSc1ccc(S(=O)(=O)NCc2ccccc2Cl)cc1` was 0 (inactive).
In the case of `CN(C)CCNC(=O)c1ccc2c(c1)N(Cc1ccc(F)cc1)CCS2`, the manual score was -1 (active).
The value for `CCC1CCCCN1C(=O)CSc1nnc(-c2ccco2)o1` (stereo unspecified) was 0 (inactive); that for `Cc1cccc(C(=O)NC(=S)NNC(=O)c2ccccc2Cl)c1` was 1 (active).
The value for `CCn1cc(C(=O)N2CC=C(c3ccccc3)CC2)c(=O)c2ccc(C)nc21` was 0 (inactive); that for `O=C(O)CC/C(=C\c1cc([N+](=O)[O-])ccc1Cl)c1nc2ccccc2s1` was -0.5 (inactive); that for `C=CCn1c(N)c(C(=O)OC(C)(C)C)c2nc3ccccc3nc21` was 0 (inactive).
The value for `COc1ccc(N2CCCn3c2nc2c3c(=O)n(Cc3ccccc3F)c(=O)n2C)c(OC)c1` was -1 (active).
On to `O=C(N/N=C/c1ccc2cccc(OCc3ccccc3)c2n1)c1ccc(Br)cc1`, for which the manual score was 0.5 (inactive).
The value for `Cc1ccc(NC(=O)COc2cccnc2[N+](=O)[O-])cc1S(=O)(=O)N1CCCCC1` was 1 (active); that for `CN(C)Cc1c(O)ccc2occ(C(O)c3ccccc3)c12` (stereo unspecified) was -1 (active); that for `Fc1ccccc1/C=N/NC(=S)Nc1ccc(Cl)cc1Cl` was 0 (inactive).
The value for `O=C(c1cnn2c(C(F)(F)F)cc(-c3cccs3)nc12)N1CCN(Cc2ccccc2)CC1` was -0.5 (inactive).
The value for `CN(C)CCCN1C(=O)c2oc3ccccc3c(=O)c2C1c1cccs1` (stereo unspecified) was 0 (inactive).
Turning to `CC(=O)CN1Cc2ccccc2/C1=N\C(=O)Nc1ccccc1`, the manual score is 0 (inactive).
Regarding `Cc1cccc(N2C(=O)CS/C2=N\NC(=O)c2ccc(Cl)cc2)c1C`, the manual score was 1 (active).
The value for `O=C(NC(NC(=S)Nc1ccc(Cl)cc1Cl)C(Cl)(Cl)Cl)c1cccc([N+](=O)[O-])c1` (stereo unspecified) was 1 (active); that for `COC(=O)Nc1nc(C)c(C(=O)N(C)C)s1` was 0 (inactive).
Consider `O=C(CN1CCOCC1)Nc1ccc(C2CCCCC2)cc1`, for which the manual score was 1 (active).
The value for `CCOC(=O)C(CC)Sc1nnc(COc2ccc(C)cc2)n1-c1ccccc1` (stereo unspecified) was -1 (active); that for `Clc1cccc(CSc2nnc(-c3ccccn3)n2Cc2ccco2)c1` was 0 (inactive).
`O=C(NC(=S)Nc1ccc2c(c1)OCO2)c1ccccc1`: the manual score was 0 (inactive).
Take `CCOC(=O)C1=NN(C(=O)c2ccc(C)cc2)C(O)(c2ccc(Cl)cc2)C1` (stereo unspecified): the manual score was 1 (active).
In the case of `CCOc1ccc2nc(NC(=O)C(CC)Sc3nc(C)cc(=O)[nH]3)sc2c1` (stereo unspecified), the manual score was 0 (inactive).
The value for `Clc1cccc(CSc2nc3ccncc3[nH]2)c1` was 1 (active).
The value for `CCN(CC)c1ccc2cc(-c3nc4ccccc4[nH]3)c(=O)oc2c1` was 3 (inactive).
The value for `Cc1ccccc1NC(=S)NNC(=O)c1csc2c1CCC(C)C2` (stereo unspecified) was 1 (active); that for `Cc1cc(C)nc(Sc2ncnc3sc4c(c23)CCC4)n1` was 0 (inactive); that for `N#CCCn1nc(-c2ccc(Cl)cc2)cc1Nc1ccccc1NC(=O)C(F)(F)F` was 1 (active).
For `CCn1c(NC(=O)Nc2cccc(C)c2C)cc2sccc21`, the manual score was 0 (inactive).
The value for `CCNC(=S)NNC(=O)c1cccn(Cc2ccc(Cl)cc2)c1=O` was 0 (inactive).
The value for `CN(C)Cc1c(O)c(Cl)cc2c3c(c(=O)oc12)CCCC3` was 0 (inactive); that for `CCN(CC)C(=S)SCC(=O)Nc1nc(=O)c2ccccc2s1` was 0 (inactive).
For the compound `COc1c2occc2c(OC)c2c(=O)cc(C(F)(F)F)oc12`, the manual score is 0 (inactive).
The value for `CC(C)OCCCNC(=O)c1cccc(NC(=O)c2ccccc2)c1` was 0 (inactive); that for `CCC1(c2ccc(Cl)cc2)NC(=S)N(c2ccccc2)N1` (stereo unspecified) was 1 (active).
The value for `COc1cccc2c1OC[C@@H](CO)[C@H]2N(C)C(=O)Nc1ccccc1` was 0 (inactive); that for `CC(C)C(=O)Nc1ccccc1N1CCN(C(=O)c2ccccc2)CC1` was -1 (active); that for `CCOC(=O)c1ccc(NC(=S)NC(=O)COc2ccccc2)cc1` was 0.5 (inactive).
`CC(C)C(C)(C#N)NC(=O)CSc1ncnc2sc(-c3ccccc3)cc12` (stereo unspecified): the manual score was 0 (inactive).
The value for `CCCCn1c(SCC(N)=O)nc2c(sc3ccccc32)c1=O` was 0 (inactive); that for `O=C(COc1ccccc1F)NC1CCN(Cc2ccccc2)CC1` was 0 (inactive).
Consider `S=c1[nH]nc(CSCc2ccc(Cl)cc2Cl)n1-c1ccccc1`, for which the manual score was 0 (inactive).
Consider `CN=c1scc(-c2cccs2)n1/N=C/c1ccc(O)c(O)c1O`, for which the manual score is 0 (inactive).
The value for `CN(C)S(=O)(=O)N(CC(=O)Nc1ccc2ccccc2c1)c1ccccc1` was 1 (active); that for `CCOC(=O)CSc1nc(C)c2cc(OC)ccc2n1` was 0 (inactive).
The value for `CCCCn1c(N)c(C(=S)NC(=O)CC(C)C)c(=O)n(C)c1=O` was 1 (active); that for `COc1cc2cnncc2cc1OC` was 0 (inactive).
The value for `CCOC(=O)C1=C(C)N=C2SCCC(=O)N2C1c1sccc1C` (stereo unspecified) was 0 (inactive).
On to `CCOC(=O)C(C(=O)OCC)c1cc(Br)c2noc3c2c1C(=O)c1ccccc1-3`, for which the manual score is 3 (inactive).
The value for `COc1ccc(-c2nnc(NC(=O)c3ccc(S(=O)(=O)N4COCC4(C)C)cc3)o2)cc1` was 1 (active); that for `CN1C2C=C3C(C#N)=C(N)C(C#N)(C#N)[C@@H](c4ccsc4)[C@@H]3C1CC2` (stereo partly specified) was -0.5 (inactive); that for `COC(=O)c1ccccc1NC(=O)Nc1cnccn1` was 0.5 (inactive).
The value for `COc1ccc(NC(=O)COC(=O)CC23CC4CC(CC(C4)C2)C3)c([N+](=O)[O-])c1` was 0 (inactive).
The value for `COc1ccc(NC(=O)CSc2nnc(-c3ccccn3)n2Cc2ccco2)cc1OC` was 0 (inactive); that for `COc1ccc(C)cc1S(=O)(=O)Nc1cccc(Cl)c1Cl` was 0 (inactive).
Regarding `Cc1cccc(NC(=S)NNC(=O)c2csc(C(C)C)c2)c1`, the manual score was 1 (active).
Regarding `CCCCn1c(SCC(=O)Nc2ccc(OC)cc2)nc2ccc(N3CCOCC3)cc2c1=O`, the manual score was 0 (inactive).
The value for `O=C(Nc1ccccc1)Nc1nccs1` was 1 (active).
The value for `Cc1ccsc1/C=N/NC(=O)c1sccc1C` was 0 (inactive); that for `FC(F)(F)c1cccc(N2CCN(C(=S)NC3CCCCC3)CC2)c1` was 0 (inactive); that for `COc1ccc(C(=O)NC(=S)NNC(=O)CCc2ccccc2)cc1` was 1 (active).
The value for `CCc1cccc(NC(=O)CCSCCC(=O)Nc2cccc(CC)c2)c1` was 0 (inactive).
As to `Cc1nc2nc(Cc3ccccc3)[nH]n2c(=O)c1Cc1ccccc1`, the manual score is 0 (inactive).
As for `CC(c1ccc(F)cc1)n1c(-c2ccc3ccccc3n2)n[nH]c1=S` (stereo unspecified), the manual score is 0.5 (inactive).
The value for `CCC(NC(=O)c1ccccc1O)c1ccccc1` (stereo unspecified) was 0 (inactive).
The value for `CN(C)c1nc2ccccc2c(N)c1-c1ccccc1` was -1 (active).
`C=C(C)CNC(=S)N/N=C1\CCCCc2ccccc21`: the manual score is 0 (inactive).
On to `Cc1cc(NC(=O)CSc2nc3ccccc3c(=O)n2Cc2ccccc2)no1`, for which the manual score is 0 (inactive).
The value for `CN(C)c1ccc(/C=N\NC(=S)SCN2C(=O)C3CCC(C)(C2=O)C3(C)C)cc1` (stereo unspecified) was 0 (inactive); that for `Clc1ccc(Cc2ccc(SCc3ccccc3)nn2)c(Cl)c1` was 0 (inactive); that for `Cc1cc(/C=c2/sc3nc4ccccc4n3c2=O)c(C)n1-c1ccccn1` was 0 (inactive).
The value for `O=C(NC(=S)N1CCN(c2ccc([N+](=O)[O-])cc2)CC1)c1ccc(F)cc1` was 1 (active); that for `Cc1cc(NC(=O)CSc2nc(C3CC3)nc3sc(C)c(C)c23)no1` was 1 (active); that for `CCOC(=O)c1c(C)[nH]c(=S)c(C#N)c1-c1ccc(Cl)cc1` was 0 (inactive).
The value for `O=C(CSc1nnnn1-c1cccc2c1CCCC2)NC1CCCC1` was -0.5 (inactive); that for `CCN(CC)S(=O)(=O)c1cc(NC(=O)Cn2cnc3ccccc3c2=O)ccc1C` was 1 (active); that for `CC(=O)c1ccc(OC(=O)N(c2ccccc2)c2ccccc2)cc1` was 0 (inactive).
For the compound `COc1cccc(NC(=O)NCCCSC2CCCCC2)c1`, the manual score was 1 (active).
The value for `c1ccc(-c2nnc3n2NC(c2ccc4c(c2)OCO4)S3)cc1` (stereo unspecified) was 1 (active); that for `CC1=CC(=O)OC1Cc1ccncc1` (stereo unspecified) was 0 (inactive); that for `Cc1ccccc1OCC(=O)Nc1ccccc1N1CCOCC1` was -1 (active).
The value for `CCCC(c1c(C)n(C)n(-c2ccccc2)c1=O)c1c(C)n(C)n(-c2ccccc2)c1=O` was 0 (inactive); that for `CCCCCn1nc(-c2ccccc2)c2nc3ccccc3nc21` was 3 (inactive); that for `Cc1ccc(-c2nnc(SCC(=O)Nc3cccc(C(=O)N4CCOCC4)c3)n2C)cc1` was -0.5 (inactive).
The value for `Cc1ccc(C2c3c(oc4ccc(Cl)cc4c3=O)C(=O)N2CCCN2CCOCC2)o1` (stereo unspecified) was 0.5 (inactive); that for `O=C(Nc1ccccc1C(=O)N/N=C/c1ccco1)c1ccccc1` was 0.5 (inactive).
For the compound `COc1ccccc1Nc1ccc(Nc2ccccc2OC)nn1`, the manual score was 1 (active).
The value for `Cn1c(SCC(=O)N2c3ccccc3CCc3ccccc32)nnc1-c1ccc(O)cc1` was 0 (inactive); that for `Cc1ccccc1N=Nc1ccc(O)c2ncccc12` was 0 (inactive).
The value for `Cc1cccc(-c2nc(CN3CCCC(C(=O)NC4CCCCC4)C3)c(C)o2)c1` (stereo unspecified) was -1 (active).
The value for `N#CCSc1nc2ccc(N3CCOCC3)cc2c(=O)n1CCc1ccccc1` was 0 (inactive).
As for `COc1ccc(-n2c(=O)[nH]cc(C(=O)Nc3ccc(NC(C)=O)cc3)c2=O)cc1`, the manual score is 0 (inactive).
The value for `COc1cccc(N(CC(=O)NCc2cccnc2)S(C)(=O)=O)c1` was 0 (inactive).
The value for `CCCCn1c(NC(=O)c2ccccc2Cl)c(C#N)c2nc3ccccc3nc21` was -0.5 (inactive); that for `Cc1ccc(NC(=O)Cc2ccccc2Cl)cc1S(=O)(=O)N(C)C` was 1 (active); that for `CC(CCc1ccccc1)NC(=O)N1CCOCC1` (stereo unspecified) was 0 (inactive).

Source of the values: PubChem BioAssay AID623911 (Vanderbilt High Throughput Screening Facility, 2012).
